These results are taken from article PMC4336329 (PLoS ONE, 2015).

The whole screen tested about 310,000 compounds, of which about 14,000 (4.5%) showed an effect of 50% or more. The effect is printed as a negative number. Many of the other results were omitted from the sample, so strong results are more common in it than they were.
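Note: peak tail current of the secondary pulse compared with the same well before compound.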

human ether-à-go-go-related gene (hERG) potassium channel, sequence (Q12809 whole entry, looked up): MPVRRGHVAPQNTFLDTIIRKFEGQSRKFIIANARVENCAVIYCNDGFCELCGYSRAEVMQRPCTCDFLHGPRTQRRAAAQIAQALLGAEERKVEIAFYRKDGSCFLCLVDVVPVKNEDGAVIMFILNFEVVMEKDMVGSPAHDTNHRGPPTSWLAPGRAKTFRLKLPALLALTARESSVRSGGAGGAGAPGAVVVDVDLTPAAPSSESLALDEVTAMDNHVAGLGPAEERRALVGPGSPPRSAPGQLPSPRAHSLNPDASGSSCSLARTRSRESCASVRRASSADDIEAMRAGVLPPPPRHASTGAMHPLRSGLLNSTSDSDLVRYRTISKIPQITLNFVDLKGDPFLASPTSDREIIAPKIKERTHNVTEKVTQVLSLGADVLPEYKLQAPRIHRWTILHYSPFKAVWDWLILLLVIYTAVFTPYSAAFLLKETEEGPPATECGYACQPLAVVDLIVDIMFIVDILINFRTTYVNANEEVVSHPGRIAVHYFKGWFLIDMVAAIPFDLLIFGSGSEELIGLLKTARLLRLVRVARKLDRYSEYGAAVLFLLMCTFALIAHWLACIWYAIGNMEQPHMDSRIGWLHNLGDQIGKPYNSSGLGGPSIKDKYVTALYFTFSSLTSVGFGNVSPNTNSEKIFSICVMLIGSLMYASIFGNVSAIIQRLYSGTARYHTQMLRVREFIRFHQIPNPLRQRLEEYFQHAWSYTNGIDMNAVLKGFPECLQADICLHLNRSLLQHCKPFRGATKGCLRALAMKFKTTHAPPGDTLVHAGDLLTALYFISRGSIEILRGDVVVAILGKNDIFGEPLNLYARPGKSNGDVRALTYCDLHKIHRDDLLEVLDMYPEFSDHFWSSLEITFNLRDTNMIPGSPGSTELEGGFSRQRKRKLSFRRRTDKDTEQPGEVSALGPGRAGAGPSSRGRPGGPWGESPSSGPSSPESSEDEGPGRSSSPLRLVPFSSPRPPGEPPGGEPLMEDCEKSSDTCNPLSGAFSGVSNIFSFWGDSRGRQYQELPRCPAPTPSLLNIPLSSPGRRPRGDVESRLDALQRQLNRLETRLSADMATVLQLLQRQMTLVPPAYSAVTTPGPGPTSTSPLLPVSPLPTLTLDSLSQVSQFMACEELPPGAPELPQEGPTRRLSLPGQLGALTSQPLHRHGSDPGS

This assay has as its target human ether-à-go-go-related gene (hERG) potassium channel (human, UniProt Q12809). Put plainly: primary screen, population patch clamp on CHO cells stably expressing hERG; higher = less effect of the substance.
For the compound `Cc1ccc(N2CC(C(=O)Nc3ccc(S(=O)(=O)N4CCCC4)cc3)CC2=O)cc1C` (stereo not drawn), the “hERG current change (%, negative = inhibition) at 10uM” value is listed as 6.52%.
For `CN(C)c1ccc(-c2nnc(SCC3CCCO3)n2C)cc1` (stereo not drawn), the “hERG current change (%, negative = inhibition) at 10uM” value was found to be 5.24%.
Consider `Cc1ccc(NC(=O)c2nc[nH]c2C(=O)N2CCc3ccccc3C2)cc1`, for which the “hERG current change (%, negative = inhibition) at 10uM” value turned out to be 18.8%.
In the case of `O=C(NCCC(=O)N1CCN(c2ccccc2O)CC1)c1ccc(Br)cc1` it was -13.3%; in that of `Cc1cc(=O)oc2ccc(OCc3ccccc3)cc12`, 5.11%; in that of `COc1ccc(-c2sc(Nc3ccccc3)n[n+]2-c2ccc(F)cc2)c(OC)c1OC.[Cl-]`, -72.2%.
In the case of `CCn1c(C)nc2cc(C(=O)N/N=C/c3ccccc3C)ccc21` it was -12.8%; in that of `COc1cc2c(cc1OC)C(COc1ccc([N+](=O)[O-])cc1)NCC2` (stereo not drawn), -76.6%.
Then `COc1ccc(C(=O)C2CCCN(Cc3ccon3)C2)cc1OC` (stereo not drawn), with 11.2%; and `Cc1c(C(O)CN2CCN(Cc3ccc4c(c3)OCO4)CC2)c2ccccc2n1C` (stereo not drawn), with -75.6%.
Turning to `Cc1nc2cc(C(=O)N3CCc4ccccc43)ccc2n1-c1ccc(F)c(F)c1`, the “hERG current change (%, negative = inhibition) at 10uM” value is on record as -69.7%.
In the case of `COc1cccc(OCCNC(=O)c2cccc(OC)c2)c1` it was -1.4%; in that of `O=C(O)C1CC=CCC1C(=O)NC12CC3CC(CC(C3)C1)C2` (stereo not drawn), 3.51%; in that of `O=C(CCc1ccccc1)NNC(=O)Nc1ccccc1`, 1.26%.
Then `COC(=O)C1=C(CCc2ccccc2)NC(=O)NC1c1ccc(Cl)cc1` (stereo not drawn), with -9.59%; and `CCc1ccc(/C=N/NC(=O)c2cc(-c3ccccc3OC)nc3ccccc23)s1`, with 9.69%; and `N#Cc1c(NC(=O)COC(=O)c2ccc(S(=O)(=O)N3CCCC3)cc2)sc2c1CCCCC2`, with 6.38%.
In the case of `NC(=O)C(F)(F)C12OC3C4C5CC(C6C5C3C61)C42` (stereo not drawn) it was 15.1%; in that of `CSc1nnc(-c2ccc(Cl)cc2Cl)o1`, 1.62%.
As for `FC(F)(F)c1cccc(-c2cc(C3CCNCC3)[nH]n2)c1`, the “hERG current change (%, negative = inhibition) at 10uM” value is reported as -44.3%.
As for `CC(C(=O)NC1CCCc2ccccc21)N1CCN(c2ccc(F)cc2)CC1` (stereo not drawn), the “hERG current change (%, negative = inhibition) at 10uM” value is on record as -35.6%.
For `O=C(c1ccc(F)cc1)N1CCCCC(Sc2nnc3ccccn23)C1=O` (stereo not drawn), the “hERG current change (%, negative = inhibition) at 10uM” value is -59.9%.
In the case of `O=C(NCc1ccc(F)cc1)c1cc(-c2ccncc2)nc2ccccc12` it was -64.7%.
In the case of `COc1ccc(C2=NS(=O)(=O)N(C)C(C(=O)Nc3ccc4c(c3)OCO4)=C2)cc1` it was -4.37%; in that of `O=C(CNC(=O)c1ccccc1)OCc1cccc(Br)c1`, -17.8%; in that of `CC(CN1CCN(c2ccccc2)CC1)c1ccccc1` (stereo not drawn), -25.5%.
In the case of `Fc1ccccc1Nc1ncnc2c1nnn2Cc1ccccc1` it was -20%; in that of `CCCCN(CCCC)c1cc(C)nc(-c2ccccc2O)n1`, 16.8%.
Consider `CCOc1ccccc1N1CCN(Cc2cn[nH]c2-c2ccc(F)cc2)CC1`, for which the “hERG current change (%, negative = inhibition) at 10uM” value is listed as -72.3%.
In the case of `COc1ccc(C2C3=C(CC(C)(C)CC3=O)Oc3ncn(CCCn4ccnc4)c(=N)c32)cc1` (stereo not drawn) it was -16.6%; in that of `S=c1[nH]nc(Nc2cccc3ccccc23)s1`, 16.3%.
In the case of `Cc1nc2ccccc2c(=O)n1-c1ccc(NS(=O)(=O)c2ccccc2)cc1` it was -26.5%; in that of `CCC(=O)NCc1ccc(-c2nc3ncccc3o2)cc1`, 13%; in that of `CCc1ccc(NC(=O)c2ccc(C3SCC(=O)N3CCc3ccccc3)cc2)cc1` (stereo not drawn), 6.22%.
Consider `CN1CCCN(S(=O)(=O)c2cccc(C#N)c2)CC1.Cl`, for which the “hERG current change (%, negative = inhibition) at 10uM” value is 6.61%.
With `CC(=O)Nc1ccc(S(=O)(=O)N(CC(=O)Nc2cc(C)on2)Cc2ccc(F)cc2)cc1`, the “hERG current change (%, negative = inhibition) at 10uM” value was -11.5%.
In the case of `COc1ccc(C2=CC(=O)N(Nc3ccccc3)C2=O)cc1` it was 24.6%.
In the case of `O=C(CCN1CCOCC1)N1CCc2c([nH]c3ccccc23)C1c1cccc(Cl)c1` (stereo not drawn) it was -70.5%; in that of `COc1cc(/C(C)=N/N2CCN(Cc3ccc(C)cc3)CC2)ccc1O`, -44.3%.
Then `Cc1cccc(C)c1OCc1cc(C(=O)N2CCCCCCC2)no1`, with -0.442%; and `COc1ccc(C(CCNCc2ccc(N(C)C)cc2)C(C)C)cc1` (stereo not drawn), with -40.5%.
On to `CCOc1ccc(N2CC(NC(=O)c3cccc4ccccc34)CC2=O)cc1` (stereo not drawn), for which the “hERG current change (%, negative = inhibition) at 10uM” value is recorded as 3.75%.
Then `CCCCN1CCC(COC(=O)c2cc(Cl)c(N)c3c2OCCO3)CC1.Cl`, with -59.4%; and `Cc1cccc(-c2nc(CN3CCCC(C(=O)NC4CCCC4)C3)c(C)o2)c1` (stereo not drawn), with -76.3%.
Then `Cc1cnc([N+](=O)[O-])n1CCOC(=O)NC(=O)c1ccccc1Cl`, with 8.87%.
